# From PubChem
# PI4K2A block = qHTS for small molecular inhibitors of PI4K2A. hit rate 0.13% among 420,000. AID 1346378, 2018. purified PI4K2A, ADP-Glo luminescence, 1 h; hits give low values. activity change, negative = inhibition, % at 76.9 µM. Phosphatidylinositol 4-kinase type 2-alpha (Homo sapiens), Q9BTU6; in the data active means activity change below about -50%; inconclusive means mostly about -30% to -49%
#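 ADP-Glo luminescence measured ADP generated by PI4K2A enzyme (4 ug/mL before mixing) with 1.2 mM PI substrate (pre-mix) and 300 microM ATP (pre-mix). Tris pH7.5 buffer with MgCl2, Triton X-100; 1 h reaction at ambient temperature.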
# GLS inh = qHTS for Inhibitors of Glutaminase (GLS). Glutaminase kidney isoform, mitochondrial (Homo sapiens), O94925. hit rate 0.21% among 410,000. Potency, µM (highest dose often 45.5 µM), usual class: inhibitors. AID 624170, 2012. GLS enzymatic activity, qHTS titration
#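 Assay buffer: 45 mM KH2PO4 pH 8.2, 0.02% Tween-20. hKGA acts on L-glutamine (1 mM solution added); product glutamate is reported by an oxidase/peroxidase Amplex Red coupling, with fluorescence taken at baseline and 30 min.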
# KAT2A inh = qHTS Assay for Inhibitors of GCN5L2. Histone acetyltransferase KAT2A (Homo sapiens), Q92830. GCN5L2 HAT assay, ThioGlo1 CoA-SH fluorescence. Potency, µM (series often up to 58.9 µM), most hits filed as inhibitors. hit rate 0.21% among 390,000
#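 Titration-based screen in which CoA formation is detected via maleimide probe ThioGlo1 (50uM) turning fluorescent on thiol reaction; substrates H3(1-25) 75uM and acetyl-CoA 70uM, GCN5L2 20nM, 20 min incubation at room temperature.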
# VDR inhibitor = Inhibitors of the vitamin D receptor (VDR): qHTS; Vitamin D3 receptor (Homo sapiens), P11473; VDR-SRC2-3 peptide fluorescence polarization, 2 h; Potency, µM, actives largely listed as inhibitors; hit rate 0.93% among 400,000; AID 504847, 2011
#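 Reagent solutions, kept cold and dark, are dispensed first; compounds are then pinned in at 23 nl, plates briefly spun, and incubated 2 h at ambient temperature. Inhibition of VDR–SRC2-3 peptide binding is read by fluorescence polarization.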
# PLK1 PBD inh = qHTS for Inhibitors of PLK1-PDB (polo-like kinase 1 - polo-box domain): Primary Screen. Plk1 PBD binding of FITC phosphopeptide, fluorescence polarization. Potency, µM, usual class: inhibitors. hit rate 2.8% among 360,000. Serine/threonine-protein kinase PLK1 (Homo sapiens), P53350; further: series mostly up to about 57 µM; nearly all actives have a fitted effect of over 65% in size
# Target sequence (P53350 whole entry, looked up, the tested form may be a part): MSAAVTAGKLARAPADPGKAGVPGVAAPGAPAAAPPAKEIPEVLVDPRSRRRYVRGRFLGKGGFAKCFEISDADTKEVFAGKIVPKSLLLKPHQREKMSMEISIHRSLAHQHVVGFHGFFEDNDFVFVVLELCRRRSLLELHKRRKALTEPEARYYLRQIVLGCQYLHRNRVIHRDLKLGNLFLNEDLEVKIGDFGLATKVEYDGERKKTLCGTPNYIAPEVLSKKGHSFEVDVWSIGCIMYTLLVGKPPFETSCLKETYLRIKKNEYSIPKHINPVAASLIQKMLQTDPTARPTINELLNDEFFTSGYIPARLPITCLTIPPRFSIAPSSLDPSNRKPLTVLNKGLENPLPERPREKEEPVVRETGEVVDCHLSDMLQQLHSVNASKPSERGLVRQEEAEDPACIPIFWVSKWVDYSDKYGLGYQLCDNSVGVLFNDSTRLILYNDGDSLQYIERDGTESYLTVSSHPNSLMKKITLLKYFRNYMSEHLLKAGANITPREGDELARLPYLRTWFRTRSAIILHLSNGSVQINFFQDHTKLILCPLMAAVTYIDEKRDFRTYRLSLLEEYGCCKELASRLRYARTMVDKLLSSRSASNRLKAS
# Numbers stand for hits; - = inactive; ? = inconclusive; . = not tested or not shown; [ ] = dose if it differs, or a comment. A selection: hits, their analogues and other compounds. The true share with any hit is near 3.1%. Unless noted, the call rests on the fitted dose curve; in most records, active means well fitted curve in the direction sought with a large enough effect; inconclusive means small, poorly fitted or top-dose-only effect, or another doubt; inactive means no such curve, though single readings can be large; an effect the other way counts as inactive or inconclusive.
SMILES,PI4K2A block,GLS inh,KAT2A inh,VDR inhibitor,PLK1 PBD inh
Cn1c(=O)c2[nH]c(N=NNc3ccccc3F)nc2n(C)c1=O,-,-,-,79.4µM,-
Cc1ccc(-c2cc(C(=O)Nc3ccc(SC(F)F)cc3)no2)cc1F,-,-,-,-,.
C=CCNC(=O)CCCOc1cc(C)ccc1C,-,-,-,-,26.7µM
COc1cc(/C=C(\C#N)C(=O)Nc2nnc(C(F)(F)F)s2)ccc1OCc1ccc(C(F)(F)F)cc1C(F)(F)F,-,.,7.9µM,?,.
O=C(N/N=C/c1ccncc1)C12CC3CC(CC(C3)C1)C2,-,-,-,-,38µM
O=C(CN1C(=O)c2ccccc2S1(=O)=O)Nc1ccc(S(=O)(=O)N2CCCCC2)cc1,-,-,.,-,23.8µM
O=C(CSc1nc2cc(Cl)ccc2s1)c1ccco1,-,-,-,-,?
CCSc1n[nH]c(=S)s1,-,-,32µM,-,-
O=C(O)CCCC/C=C(\c1ccccc1)c1cccnc1,.,-,-,-,.
O=C(Nc1ccc(F)c(C(F)(F)F)c1)Nc1nnc(-c2ccncc2)s1,-,.,.,.,.
C=CC(=O)NC1CCCCN(C(C)C)C1=O (centres undefined),-,.,.,.,.
CC(C)(C)NC(=O)C[C@H]1C[C@H](C(=O)N2CCCCC2)[C@@]2(C)c3[nH]c4cc(-c5ccco5)ccc4c3CCN2C1=O,-,-,-,?,24µM
O=C(O)c1ccc(SCc2ccccc2)nc1,-,-,.,-,-
CCc1ccc(NC(=O)[C@H](NC(=O)[C@@H]2Cc3ccccc3CN2)c2ccccc2)cc1,-,-,-,-,30µM
CCc1ccc(N2CC(C(=O)OCc3nc4ccsc4c(=O)[nH]3)CC2=O)cc1 (centres undefined),-,18µM,-,-,-
CCSc1nnc(NC(=O)C2CCN(C(=O)c3ccco3)CC2)s1,.,.,.,-,.
Cn1c(-c2nonc2N)nc2ccccc21,-,-,-,-,-
CC1=CC(C)(C)N(C(=O)CSc2nnc(N)s2)c2c(C)cc(C)cc21,-,-,3.98µM,-,-
Cc1ccc(Nc2c(-c3ccc(C)s3)nc3cccc(C)n23)cc1,.,.,.,-,.
COc1ccc(CCNC(=O)c2ccc(N(C)S(=O)(=O)c3ccccc3)cc2)cc1,-,-,-,-,-
CC(C)(C)CC(=O)OCC(=O)Nc1cc(C(C)(C)C)nn1-c1ccccc1,-,-,-,-,24µM
Cc1ccc(S(=O)(=O)N2CCN(C(=O)c3cccn3C)CC2)cc1,-,.,.,.,.
S=c1[nH]nc(C2CCCCC2)n1/N=C/c1c(Cl)cccc1Cl,-,?,-,-,30µM
CCOC(=O)c1ccc(N2C(=O)C3CCCN3C2=S)cc1 (centres undefined),-,-,-,-,12µM
Cc1ccc(C(=O)NCC(=O)OCC(=O)/C=C2\N(C)c3ccccc3C2(C)C)cc1C,-,-,-,?,30µM
SMILES,PI4K2A block,GLS inh,KAT2A inh,VDR inhibitor,PLK1 PBD inh
CCCCCCC(=O)N(O)C1CC(=O)N(c2ccc(C)cc2)C1=O (centres undefined),-,.,-,32µM,27µM
CN1CC=C(c2ccccc2)N(c2ccc(Cl)cc2)C1=O,-,.,.,.,.
CCn1c(SCC(=O)Nc2nc(-c3ccccc3)cs2)nc2c1c(=O)n(C)c(=O)n2C,-,-,-,-,-
Nc1nc(NCc2c(F)cccc2Cl)nn1-c1ccccc1,-,-,-,-,26.7µM
O=C(Nc1ccccc1C(F)(F)F)c1cccnc1,-,-,-,-,-
O=C(NC(NNc1ccc([N+](=O)[O-])cc1)(C(F)(F)F)C(F)(F)F)c1ccc(F)cc1,-,-,-,?,-
CCCCCNC(=O)C(c1cc2ccccc2o1)n1c(=O)c(-c2ccco2)nc2ccccc21 (centres undefined),-,.,.,.,7.52µM
Cc1ccc(Nc2nc(=O)c3cccnc3s2)cc1,-,-,-,-,-
COc1ccc2cc(C(=O)CS(=O)(=O)c3ccccc3)c(=O)oc2c1,-,-,-,-,-
Cc1nc(-c2cccc(S(=O)(=O)N3CC(C)OC(C)C3)c2)cs1 (centres undefined),-,-,-,-,-
CCN(CC)C(=O)c1sc(N)c(C#N)c1C,-,-,-,-,23.8µM
Cc1ccc(S(=O)(=O)Nc2cccc3ccccc23)cc1,.,.,.,-,.
COc1cc(OC)c(OC)cc1CNCCNC(=O)c1ccco1,-,-,-,-,-
CCc1cccc(NC(=O)CCS(=O)(=O)c2ccc(Br)cc2)c1,-,-,-,79.4µM,13.4µM
CCOC(=O)CC(S(=O)(=O)c1ccccc1)S(=O)(=O)c1ccccc1,-,-,.,.,26.7µM
COCCn1c(=O)cnc2cnc(N3CCN(C)CC3)nc21,.,.,?,-,.
COc1ccc(Nc2ncccc2C(=O)Nc2ccccc2)cc1,-,?,-,-,2.67µM
O=C(O)c1ccc(COc2ccccc2/C=C2\NC(=O)N(Cc3ccc(F)cc3)C2=O)cc1,-,-,-,-,67µM
NC(=O)c1cc[n+](CC2=C(C(=O)[O-])N3C(=O)[C@@H](NC(=O)Cc4cccs4)[C@@H]3SC2)cc1,.,-,-,15.8µM,.
CCOC(=O)CSc1nnc(NC(=O)CN2CCCCC2)s1,-,-,-,-,27µM
COc1cc(/C=C(\C#N)C(=O)NCc2ccccc2)ccc1OCc1ccc(C(=O)O)cc1,-,-,-,?,19µM
O=S(=O)(O)c1ccc(SCc2ccccc2)nc1,-,-,.,?,21µM
O=C(Nc1nc(-c2ccccc2)cs1)c1ccccc1NS(=O)(=O)c1ccc(F)cc1,-,-,?,-,27µM
CCOC(=O)c1c(NC(=O)COc2ncnc3ccccc23)sc(C)c1C,-,-,-,-,-
O=C(CN1CCN(CC(=O)c2ccc(F)cc2)CC1)Nc1ccccc1Cl,-,-,-,-,-
CC(C)(C)c1ccc(-c2nnc(SCC(=O)c3ccc4ccccc4c3)n2-c2ccc(Cl)cc2)cc1,-,.,.,.,.
O=C(NC(NNc1ccc([N+](=O)[O-])cc1)(C(F)(F)F)C(F)(F)F)c1ccccc1Cl,-,-,-,79µM,?
COC(=O)C(=C/C(C)=C/c1cccs1)C(=O)OC,-,-,-,-,19µM
